These results are taken from PubChem BioAssay AID1578 (Sanford-Burnham Center for Chemical Genomics, 2009).

Screen size: about 290,000 compounds; about 3,000 (1%) were called active. Cut-off read from the data, not from the text of the source: active = inhibition mostly above about 36% (no sharp cut-off); inactive = mostly below about 34%. Shown is part of a subset that was picked to be rich in actives.

This assay is described as follows: NOD1 signaling inhibitors, primary screen, cell-based, luminescence, uHTS (AID 1578).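 Note: HEK-293T reporter cells stimulated with the NOD1 agonist gamma-tri-DAP.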 Particulars: NOD1-driven NF-kB luciferase reporter cells, at 4 µM, hits give high values. (In general: Reporter assays use an easily measured gene product as a stand-in for the process of interest.)
As to `Cc1ccc(C)c(C(=O)CN2C(=O)c3ccccc3C2=O)c1`, the inhibition – broadly, the relative decrease from the control value, in per cent – is 56.5% (active).

For the molecule `Cc1ccc(Nc2nc(CSc3nnc(-c4cccnc4)n3-c3ccccc3F)cs2)cc1`, the inhibition is 18.9% (inactive).

On to `O=C(/C=C\Nc1ccccn1)c1ccccc1`, for which the inhibition is -49.1% (inactive).

In the case of `COC(CNC(=O)c1cn(C)c2ccc(S(=O)(=O)N(C)C3CCCCC3)cc2c1=O)OC`, the inhibition was -18.2% (inactive).

`Cc1cc(C)cc(NC(=O)C[n+]2ccccc2)c1`: the inhibition is 45.4% (inactive).

As to `O=C(COc1ccc2ccc(=O)oc2c1)Nc1cccnc1`, the inhibition was -31.3% (inactive).

As for `O=C(Nc1ccc(Cn2cccn2)cc1)c1ccc(COc2ccccc2Br)cc1`, the inhibition is 60.2% (inactive).

Consider `COC(=O)C(C)(C)ONC(=O)Nc1ccc([N+](=O)[O-])cc1`, for which the inhibition was -7% (inactive).

`COc1ccc(C)cc1NC(=O)NNC(=O)C(C)Oc1ccc(F)cc1Cl` (stereo not given): the inhibition is -17.8% (inactive).

Consider `COc1ccccc1-c1cc(-c2ccccc2)nc(=O)[nH]1`, for which the inhibition was -2.4% (inactive).

In the case of `O=C(N/N=C/c1ccc(-c2cccc(C(F)(F)F)c2)o1)c1ccccc1O`, the inhibition was 86.8% (active).

As to `CCn1cc(CN2CCC(C(=O)Nc3cccc(-c4cscn4)c3)CC2)cn1`, the inhibition was -27.3% (inactive).

On to `COc1cccc(NC(=O)CN2C(=O)COc3ccc(Cl)cc32)c1`, for which the inhibition is 26.8% (inactive).

On to `CC1=C(C(=O)OCc2ccccc2)C(c2cccc([N+](=O)[O-])c2)NC(=O)N1` (stereo not given), for which the inhibition was 13.3% (inactive).

For `O=c1c2ccccc2cnn1-c1ccc(Cl)cc1`, the inhibition was -102% (inactive).

As to `CCOC(=O)N1CCN(C(=O)C2CCN(Cc3ccc(O)c(OCC)c3)CC2)CC1`, the inhibition was -15.5% (inactive).

As to `O=C(c1cc2ccccc2oc1=O)N(Cc1ccccc1)Cc1ccc2c(c1)OCO2`, the inhibition was 50.1% (active).

With `COc1ccc2nc(NC(=O)c3cccs3)sc2c1`, the inhibition was -15.7% (inactive).

Take `O=C(Oc1cccc2cccnc12)c1cccc([N+](=O)[O-])c1`: the inhibition is -8.5% (inactive).

On to `Cn1nnnc1SCC(=O)N1CCN(C(=O)c2ccco2)CC1`, for which the inhibition was -32.2% (inactive).

Regarding `CCC(C)NC(=O)c1cc(Cl)c(NC(=O)C2=C(C)OCCS2)cc1OC` (stereo not given), the inhibition was -9.8% (inactive).

For `COC(=O)c1cccc(NC(=O)Cc2ccc(OC)cc2)c1C`, the inhibition is -11.4% (inactive).

Take `COc1ccc(/C=C2\SC(=S)NC2=O)cc1OS(=O)(=O)c1ccc(NC(C)=O)cc1`: the inhibition is 2.1% (inactive).

For `Cc1nc2c(ccc3nc(NC(=O)C4CC4)sc32)s1`, the inhibition is 69% (active).

`CCN(CC)C(=O)CSc1n[nH]c(=S)n1N`: the inhibition is -12.5% (inactive).

As to `Cc1cc(C(=O)CCl)c(C)n1-c1ccon1`, the inhibition is 28.2% (inactive).

As for `CCOc1ccc(C(=O)CCN2CCCCC2)cc1`, the inhibition is 44% (inactive).

For `O=C(NCCCN1CCN(c2ccccc2F)CC1)C1CC(=O)N(C2CCCC2)C1` (stereo not given), the inhibition is 14.3% (inactive).

For `Cc1ccc(C(=O)Nc2cc3ccccc3oc2=O)cc1`, the inhibition was 85.5% (active).

Take `O=Cc1ccccc1OCc1ccc2c(c1)OCO2`: the inhibition was 16.8% (inactive).

On to `CCCCCCC(C)NC(=S)Nc1cc(S(=O)(=O)N(C)C)ccc1C` (stereo not given), for which the inhibition is -10.2% (inactive).

On to `Cc1ccc(CS(=O)(=O)CCC(=O)NCCN2CCCC2)cc1`, for which the inhibition was -7.3% (inactive).

Regarding `O=C(/C=C/Nc1ccc(Br)cc1F)c1ccco1`, the inhibition was 53.7% (active).

With `Cc1cc(C)c(C#N)c(SCC(=O)c2cccs2)n1`, the inhibition was -63.4% (inactive).

In the case of `CC12CC(NC(=O)N1c1cccc(C(=O)N3CCN(c4ccccn4)CC3)c1)c1ccccc1O2` (stereo not given), the inhibition was -1.9% (inactive).

For the molecule `CN(C)/C(=N\S(=O)(=O)c1ccccc1)c1ccccc1`, the inhibition is -32.6% (inactive).

In the case of `CSc1ccccc1C(=O)Nc1cccc(N(C)S(C)(=O)=O)c1`, the inhibition was -8.4% (inactive).

For `Cc1ccc(-c2c[n+]3c(n2-c2ccccc2)CCC3)cc1`, the inhibition is 25.4% (inactive).

Consider `Cc1ccc(S(=O)(=O)NC(=NC2CCCCC2)c2ccc(F)cc2)cc1`, for which the inhibition was -31.6% (inactive).

On to `Cc1ccc(CSc2nc3ccsc3c(=O)n2Cc2ccccn2)cc1`, for which the inhibition was -0.8% (inactive).

In the case of `CCCCN(CCCC)c1ncnc2nc[nH]c12`, the inhibition was 84.5% (active).

Regarding `C=CCNC(=O)c1oc2ccc(S(=O)(=O)N3CCC4(CC3)OCCO4)cc2c1C`, the inhibition is -20.9% (inactive).

As for `Cc1c(C(=O)N2CCN(c3ccccc3F)CC2)oc2c1C(=O)CC(C)(C)C2`, the inhibition is 0% (inactive).

Regarding `O=C(Nc1ccn(Cc2cccc3ccccc23)n1)c1cccnc1`, the inhibition is 7.1% (inactive).

Turning to `Cc1ccc(NC(=O)CN(C)C(=O)Cc2c(Cl)cccc2Cl)cc1`, the inhibition was -9.1% (inactive).

For `COc1ccc(NC(=O)c2ccccc2NS(=O)(=O)c2ccc(C)cc2)c([N+](=O)[O-])c1`, the inhibition was 58.5% (inactive).

As for `COc1cc(C(=O)NS(=O)(=O)c2ccccc2C)ccc1Cc1cn(C)c2ccc(NC(=O)OC3CCCC3)cc12`, the inhibition was 39.2% (active).

On to `COc1cccc(C2CC(c3cccs3)=NN2S(C)(=O)=O)c1` (stereo not given), for which the inhibition is 47.7% (active).

Turning to `Cc1ccc(S(=O)(=O)/N=C(/Nc2ccc3[nH]c(=O)[nH]c3c2)c2ccc(F)cc2)cc1`, the inhibition was 3.8% (inactive).

Turning to `CCN(CC)S(=O)(=O)c1cc(C(=O)OCC(=O)c2ccc3c(c2)NC(=O)CO3)ccc1F`, the inhibition was -21.3% (inactive).

On to `CCOC(=O)c1ccccc1NC(=O)CSc1ccc(-c2ccccn2)nn1`, for which the inhibition is -59.6% (inactive).

For the molecule `CN(Cc1cccnc1)C(=O)c1cc(COc2ccc3c(c2)CCCC3)on1`, the inhibition is -46.9% (inactive).

In the case of `CN(c1ccccc1)S(=O)(=O)c1ccc(Cl)c(C(=O)Nc2nc3ccccc3[nH]2)c1`, the inhibition is 3.8% (inactive).

Turning to `O=C(Nc1cccc(Cl)c1)N(Cc1nc2ccccc2c(=O)[nH]1)Cc1cccs1`, the inhibition was -26.5% (inactive).

In the case of `OC(COC(c1ccc(Cl)cc1)c1ccc(Cl)cc1)CN1CCCC1` (stereo not given), the inhibition is -28.8% (inactive).

As for `COc1ccc(-c2cc3nc(C)cc(C)n3n2)cc1`, the inhibition was -76.5% (inactive).

As to `Cc1cc(NS(=O)(=O)c2ccc(NC(=O)c3ccco3)cc2)no1`, the inhibition was 9.2% (inactive).

In the case of `CCOc1ccc2nc(SCC#N)c(C#N)cc2c1`, the inhibition was 68.2% (active).

Turning to `O=C(CC(CC(=O)c1ccccc1)c1ccccc1)c1ccccc1`, the inhibition is -4.1% (inactive).

On to `Cc1ccc(-c2cn(-c3ccccc3)c(=S)[nH]2)cc1C`, for which the inhibition was 23.4% (active).

For `CCCn1c(N)c(Sc2ccccc2)c(=O)n(CCC)c1=O`, the inhibition was 17.2% (inactive).

As for `CCOc1cc(C2C(C(=O)OC)=CN(Cc3ccc(Cl)cc3)C=C2C(=O)OC)ccc1O`, the inhibition is -1.2% (inactive).

For `Cc1ccc(C(=O)Nc2ccc(-c3csc(C)n3)cc2)cc1`, the inhibition was -53.9% (inactive).

Regarding `O=C(N/N=C/c1ccc2cccnc2c1)c1nc2ccccc2c(=O)[nH]1`, the inhibition is -15.6% (inactive).

Turning to `CC(=O)Nc1ccc(S(=O)(=O)N2CCC(C(=O)NCCC(=O)Nc3ccccc3)CC2)cc1`, the inhibition was -17.6% (inactive).

As for `CN1C=CC(=C2C(=O)c3ccccc3C2=O)C=C1`, the inhibition was -58.3% (inactive).

Consider `Cc1c(-c2ccccn2)c(=O)[nH]n1-c1ccc(F)cc1`, for which the inhibition is -25.2% (inactive).

Consider `Cc1sc2ncnc(Sc3ccccc3C(=O)Nc3ccc(Br)cc3)c2c1C`, for which the inhibition is 9.8% (inactive).

As for `Cc1cc(OCC(=O)Nc2ccncc2)ccc1Cl`, the inhibition was 27.1% (inactive).

Turning to `CCOc1cc(/C=C2\COc3ccccc3C2=O)cc(Br)c1OCC(=O)N(C)C`, the inhibition was 54.9% (active).

On to `COc1ccc(Cn2c3nc4ccccc4nc3c3c(=O)n(Cc4ccco4)c(C)nc32)cc1`, for which the inhibition was 110% (active).

In the case of `COc1ccc(CNC(=O)CSc2nnc(NC(=O)c3ccccc3F)s2)cc1`, the inhibition is -52.7% (inactive).

Consider `CCn1c2ccccc2c2cc(/C=N/NC(=O)c3ccccc3)ccc21`, for which the inhibition was 41.4% (inactive).

Turning to `COc1ccc(N(CC(=O)NCc2ccco2)C(=O)CCC(=O)Nc2nccs2)c(OC)c1`, the inhibition was -20.5% (inactive).

On to `CCc1ccc(OCC(=O)N/N=C(\C)c2ccccc2OC(F)F)cc1`, for which the inhibition is -2.9% (inactive).

In the case of `Cc1ccsc1C(=O)NNC(=O)C1CCCCC1C(=O)O` (stereo not given), the inhibition is -15.7% (inactive).

Consider `COc1ccc2oc(C(=O)NCc3cc(OC)c(OC)cc3OC)c(C)c2c1`, for which the inhibition was 17.1% (inactive).

`COc1cccc(CN(C)C(=O)CNC(=O)c2ccc3c(c2)OCO3)c1OC`: the inhibition is -8.5% (inactive).

With `Cc1cccc(NC(=O)C2C3CCC4C(CCC32)C4(Cl)Cl)c1` (stereo not given), the inhibition is -38.6% (inactive).

For `CCn1cc([N+](=O)[O-])c(C(=O)N2N=C(c3ccc(Cl)c(Cl)c3)CC2c2ccccc2O)n1` (stereo not given), the inhibition is -14.7% (inactive).

Take `COc1ccc(NC(=O)CSc2nc3nc(-c4cccs4)cc(C(F)(F)F)c3c(=O)[nH]2)c(OC)c1`: the inhibition is 31.6% (inactive).

Regarding `O=C1C=C(Nc2ccccc2)c2ccccc2C1=O`, the inhibition is -24.6% (inactive).

`COc1ccc(NC(=O)CN(c2ccc(OC)cc2)S(=O)(=O)c2c(C)nn(C)c2C)cc1`: the inhibition was -15.1% (inactive).

Take `Cc1nc(SCCOc2ccc(F)cc2)c2ccccc2n1`: the inhibition is -33.3% (inactive).

With `COc1ccc(C=O)cc1Cn1ccnc1C`, the inhibition was 62.6% (active).

On to `O=C(Nc1ccc(F)cc1)N(Cc1cccs1)Cc1cc2cc3c(cc2[nH]c1=O)OCO3`, for which the inhibition is -9.6% (inactive).

`O=C(Nc1ccccc1)Nc1cc(OCC(F)(F)F)cc(OCC(F)(F)F)c1`: the inhibition is -5.2% (inactive).

Take `O=c1c(=Nc2ccccc2O)c(=O)c2ccccc12`: the inhibition was -41.2% (inactive).

On to `CC(CC(=O)N(C)C1CCCCC1)S(=O)(=O)c1ccc2c(c1)NC(=O)CO2` (stereo not given), for which the inhibition was -10.5% (inactive).

For `C(=C\c1ccc2ccccc2n1)/c1ccccc1`, the inhibition was 0% (inactive).

Take `COc1ccc2[nH]c(=O)c(CN(CC3CCCO3)C(=S)Nc3ccccc3)cc2c1` (stereo not given): the inhibition is -31.7% (inactive).

In the case of `CCCc1nnc(SCC(=O)O)n1CC`, the inhibition is -9.2% (inactive).

Take `CCOC(=O)c1cc(C)n(CCc2ccccc2)c1C`: the inhibition was -18.3% (inactive).

For the molecule `CCN(CC)C(=O)Oc1ccc2ccccc2c1Cl`, the inhibition is -86.7% (inactive).

With `COC(=O)C(Cc1c[nH]c2ccccc12)NC(=O)c1cccs1` (stereo not given), the inhibition was -7.6% (inactive).
